The results in this text go back to PubChem BioAssay AID2284173 (EPA ToxCast).

SMILES strings stand for the structures. Calls of active or inactive are those of the source. How the source made its calls: active means hit-call score of the fitted dose curve at least 0.9, where 1 is the maximum; inactive means score below 0.9.

In the experiment the test system is rat KATP Antagonism, gene 24521. Description: ERF_FR_IC_rKCNJ1: Eurofins (ERF) Potassium Ion Channel Mass Spectrometry Ligand Binding LeadHunter Assay for rat KATP Antagonism. As to the method:
ERF_FR_IC_rKCNJ1 is a biochemical, single-readout assay that uses extracted gene-proteins in a cell-free assay. Measurements were taken 1 hour after chemical dosing in a 96-well plate. See KATP Rat Potassium Ion Channel Binding (Antagonist Radioligand) Assay, Cerep.ERF_FR_IC_rKCNJ1 is an assay component calculated from the ERF_FR_IC_rKCNJ1 assay. It is designed to measure radioligand binding using a type of binding reporter as detected by scintillation counting with radiometry technology.Data from the assay component ERF_FR_IC_rKCNJ1 was analyzed at the assay endpoint, ERF_FR_IC_rKCNJ1, in the positive analysis fitting direction relative to DMSO as the negative control and baseline of activity. Using a type of binding reporter, loss-of-signal activity can be used to understand changes in binding as they relate to gene KCNJ1. To generalize the intended target to other relatable targets, this assay endpoint is annotated to the ion channel intended target family, where the subfamily is voltage gated (Potassium).
Rat cells are incubated for 60 minutes at room temprature with Glibenclamide (0.07 nM) as ligand and Glibenclamide-d3 (30nM) as control inhibitor. Test Sample Requirements: Minimum for 1) Screen: 60 ul of 10 mM stock -OR- 1 mg (pre-weighed) for 10 uM final testing. 2) Dose Response: 90 ul of 10 mM stock -OR- 1 mg (pre-weighed) for a top concentration at 10 uM.
As for `O=C(/C=C/c1ccc(O)cc1)CC(=O)/C=C/c1ccc(O)cc1`, the AC50 is 880 nM (active).

One may read the AC50 as the concentration at which the activity in the assay is half-maximal.
